Inconclusive results are not listed. The source made the active and inactive calls. Calls follow the shape of the dose curve; as a rule, active = well fitted curve in the direction sought with a large enough effect in the repeat runs; inconclusive = weak or mixed curves; inactive = no such curve, though single readings can be large; an effect the other way counts as inactive or inconclusive.
Key:
[1] = A CellTox Green Cytotoxicity Assay to monitor cytotoxicity in HEK293 cells - 40 hour (AID 1224871); also: nearly all actives have a fitted effect of over 45% in size
Outline: (§1)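 Fluorescence intensity, read at 0, 8, 16, 24, 32 and 40 h of compound treatment, reflected dye binding to DNA of dead HEK293 cells; compounds (23 nL, DMSO) were added 5 h after plating cells with reagent.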

[2] = qHTS RealTime-Glo MT Cell Viability Assay in HEK293 cells - 16 hour (AID 1224872); also: top concentration of the series differs between compounds; nearly all actives have a fitted effect of over 50% in size
Outline: (§2)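 HEK293 cells seeded with NanoLuc/prosubstrate reagent, rested 5 h at 37 C, then dosed and kept at 37 C up to 40 h. Nonlytic real-time luminescence from viable cells read at 0, 8, 16, 24, 32 and 40 h.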

[3] = qHTS RealTime-Glo MT Cell Viability Assay in HepG2 cells - 8 hour (AID 1224873); also: nearly all actives have a fitted effect of over 55% in size
Outline: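 HepG2 cells mixed with RealTime-Glo MT reagents (NanoLuc plus cell-permeant prosubstrate) were seeded at 600 cells/well, incubated 5 h at 37 C/5% CO2, then pinned with compounds in DMSO; nonlytic luminescence tracked viability during 40 h treatment.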

[4] = qHTS RealTime-Glo MT Cell Viability Assay in HEK293 cells - 40 hour (AID 1224874); settings: RealTime-Glo luminescence; max response: hits give low values; also: nearly all actives have a fitted effect of over 50% in size
Outline: (§3)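 Viable HEK293 cells reduce a cell-permeant prosubstrate; the product diffuses out and is consumed by NanoLuc in the medium to give light. Compounds went in after a 5 h incubation and plates were read over the treatment course.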

[5] = A CellTox Green Cytotoxicity Assay to monitor cytotoxicity in HEK293 cells - 24 hour (AID 1224875); also: series mostly up to about 77 µM; nearly all actives have a fitted effect of over 45% in size
Outline: as §1

[6] = A CellTox Green Cytotoxicity Assay to monitor cytotoxicity in HepG2 cells - 16 hour (AID 1224876); also: nearly all actives have a fitted effect of over 45% in size
Outline: (§4)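 Using 1536-well format, dye-containing HepG2 suspension was seeded, allowed 5 h at 37 C/5% CO2, dosed by pintool with compounds, positive and negative controls, and imaged for fluorescence across 40 h.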

[7] = qHTS RealTime-Glo MT Cell Viability Assay in HepG2 cells - 32 hour (AID 1224877); also: nearly all actives have a fitted effect of over 55% in size
Outline: (§5)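 HepG2 cells (600/well) were dispensed with RealTime-Glo reagents, incubated 5 h at 37 °C, then treated with compounds in DMSO for up to 40 h. Nonlytic NanoLuc luminescence reflecting viable cells was read at each stated time point.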

[8] = A CellTox Green Cytotoxicity Assay to monitor cytotoxicity in HepG2 cells - 24 hour (AID 1224878); also: nearly all actives have a fitted effect of over 45% in size
Outline: as §4

[9] = A CellTox Green Cytotoxicity Assay to monitor cytotoxicity in HepG2 cells - 40 hour (AID 1224879); also: nearly all actives have a fitted effect of over 40% in size
Outline: as §4

[10] = qHTS RealTime-Glo MT Cell Viability Assay in HEK293 cells - 0 hour (AID 1224880)
Outline: as §3

[11] = A CellTox Green Cytotoxicity Assay to monitor cytotoxicity in HEK293 cells - 32 hour (AID 1224881); also: nearly all actives have a fitted effect of over 40% in size
Outline: as §1

[12] = A CellTox Green Cytotoxicity Assay to monitor cytotoxicity in HepG2 cells - 0 hour (AID 1224882); also: nearly all actives have a fitted effect of over 35% in size
Outline: as §4

[13] = A CellTox Green Cytotoxicity Assay to monitor cytotoxicity in HepG2 cells - 32 hour (AID 1224883); also: nearly all actives have a fitted effect of over 50% in size
Outline: as §4

[14] = A CellTox Green Cytotoxicity Assay to monitor cytotoxicity in HEK293 cells - 8 hour (AID 1224884); also: nearly all actives have a fitted effect of over 35% in size
Outline: as §1

[15] = qHTS RealTime-Glo MT Cell Viability Assay in HepG2 cells - 16 hour (AID 1224885); also: nearly all actives have a fitted effect of over 50% in size
Outline: as §5

[16] = qHTS RealTime-Glo MT Cell Viability Assay in HEK293 cells - 8 hour (AID 1224887)
Outline: as §3

[17] = A CellTox Green Cytotoxicity Assay to monitor cytotoxicity in HEK293 cells - 16 hour (AID 1224888); also: nearly all actives have a fitted effect of over 35% in size
Outline: as §1

[18] = qHTS RealTime-Glo MT Cell Viability Assay in HEK293 cells - 24 hour (AID 1224886)
Outline: as §2

[19] = qHTS RealTime-Glo MT Cell Viability Assay in HepG2 cells - 0 hour (AID 1224889); also: nearly all actives have a fitted effect of over 50% in size
Outline: as §5

[20] = A CellTox Green Cytotoxicity Assay to monitor cytotoxicity in HepG2 cells - 8 hour (AID 1224890); also: nearly all actives have a fitted effect of over 45% in size
Outline: as §4
% is scaled to controls: 0 for no effect and ±100 for the full control effect.

CCCCOc1ccc(OCCCN2CCOCC2)cc1
inactive: Potency [1] | Potency [2] | Potency [3] | max response [4] -27.6% | Potency [5] | Potency [6] | Potency [7] | Potency [8] | Potency [9] | Potency [10] | Potency [11] | Potency [12] | Potency [13] | Potency [14] | Potency [15] | Potency [16] | Potency [17]

C=C1c2cccc(O)c2C(O)=C2C(=O)[C@]3(O)C(O)=C(C(N)=O)C(=O)[C@@H](N(C)C)[C@@H]3[C@@H](O)[C@H]12
inactive: Potency [1] | Potency [2] | Potency [3] | max response [4] 3.62% | Potency [5] | Potency [6] | Potency [7] | Potency [8] | Potency [9] | Potency [10] | Potency [11] | Potency [12] | Potency [13] | Potency [14] | Potency [15] | Potency [18] | Potency [16] | Potency [17] | Potency [19] | Potency [20]

OC1(c2ccccc2)CCNCC1
inactive: Potency [1] | Potency [2] | Potency [3] | max response [4] 5.53% | Potency [5] | Potency [6] | Potency [7] | Potency [8] | Potency [9] | Potency [10] | Potency [11] | Potency [12] | Potency [13] | Potency [14] | Potency [18] | Potency [16] | Potency [17] | Potency [20]

CCc1ccccc1
inactive: Potency [1] | Potency [2] | Potency [3] | max response [4] 10.2% | Potency [5] | Potency [6] | Potency [7] | Potency [8] | Potency [9] | Potency [10] | Potency [11] | Potency [12] | Potency [13] | Potency [14] | Potency [15] | Potency [18] | Potency [16] | Potency [17] | Potency [19] | Potency [20]

O=C(O)c1ccc(OCCCOc2ccc(C(=O)O)cc2)cc1
inactive: Potency [1] | Potency [2] | Potency [3] | max response [4] 1.73% | Potency [5] | Potency [6] | Potency [7] | Potency [8] | Potency [9] | Potency [10] | Potency [12] | Potency [13] | Potency [14] | Potency [15] | Potency [18] | Potency [16] | Potency [17] | Potency [19] | Potency [20]

CN1C(=O)OC(C)(C)C1=O
inactive: Potency [1] | Potency [2] | Potency [3] | max response [4] 0.839% | Potency [5] | Potency [6] | Potency [7] | Potency [8] | Potency [9] | Potency [10] | Potency [11] | Potency [12] | Potency [13] | Potency [14] | Potency [15] | Potency [18] | Potency [16] | Potency [17] | Potency [19] | Potency [20]

O=C(OC(=O)c1ccccc1)c1ccccc1
inactive: Potency [1] | Potency [2] | Potency [3] | max response [4] 6.21% | Potency [5] | Potency [6] | Potency [7] | Potency [8] | Potency [9] | Potency [10] | Potency [11] | Potency [12] | Potency [13] | Potency [14] | Potency [15] | Potency [18] | Potency [16] | Potency [17] | Potency [19] | Potency [20]

OCCOCC#CCOCCO
inactive: Potency [1] | Potency [2] | Potency [3] | max response [4] 7.98% | Potency [5] | Potency [6] | Potency [7] | Potency [8] | Potency [9] | Potency [10] | Potency [11] | Potency [12] | Potency [13] | Potency [14] | Potency [18] | Potency [16] | Potency [17] | Potency [20]

CN1C(C(=O)Nc2ccccn2)=C(O)c2sccc2S1(=O)=O
inactive: Potency [1] | Potency [2] | Potency [3] | max response [4] 6.41% | Potency [5] | Potency [6] | Potency [7] | Potency [8] | Potency [9] | Potency [10] | Potency [11] | Potency [13] | Potency [14] | Potency [15] | Potency [18] | Potency [16] | Potency [17] | Potency [19] | Potency [20]

C[C@]1(Cn2ccnn2)[C@H](C(=O)O)N2C(=O)C[C@H]2S1(=O)=O
inactive: Potency [1] | Potency [2] | Potency [3] | max response [4] 2.48% | Potency [5] | Potency [6] | Potency [7] | Potency [8] | Potency [9] | Potency [10] | Potency [11] | Potency [12] | Potency [13] | Potency [14] | Potency [15] | Potency [18] | Potency [16] | Potency [17] | Potency [19] | Potency [20]

O=C1c2ccccc2C(=O)C1c1ccc(Br)cc1
inactive: Potency [1] | Potency [2] | Potency [3] | max response [4] -7.99% | Potency [5] | Potency [6] | Potency [7] | Potency [8] | Potency [9] | Potency [10] | Potency [11] | Potency [12] | Potency [13] | Potency [14] | Potency [18] | Potency [16] | Potency [17] | Potency [19]

CC/C=C1/OC(=O)c2ccccc21
inactive: Potency [1] | Potency [2] | Potency [3] | max response [4] -7.38% | Potency [5] | Potency [6] | Potency [7] | Potency [8] | Potency [10] | Potency [11] | Potency [12] | Potency [13] | Potency [14] | Potency [15] | Potency [18] | Potency [16] | Potency [17] | Potency [19] | Potency [20]

CCC1CO1 (stereo not given)
inactive: Potency [1] | Potency [2] | Potency [3] | max response [4] 4.39% | Potency [5] | Potency [6] | Potency [7] | Potency [8] | Potency [9] | Potency [10] | Potency [12] | Potency [13] | Potency [14] | Potency [15] | Potency [18] | Potency [16] | Potency [17] | Potency [19] | Potency [20]

CCC(=O)C1CC(C(C)C)CC=C1C (stereo not given)
inactive: Potency [1] | Potency [2] | Potency [3] | max response [4] 9.7% | Potency [5] | Potency [7] | Potency [8] | Potency [9] | Potency [10] | Potency [12] | Potency [13] | Potency [14] | Potency [15] | Potency [18] | Potency [16] | Potency [17] | Potency [19] | Potency [20]

Source: PubChem BioAssay (Tox21)
